Five compounds from PubChem BioAssay can be followed below.

Activity calls are given as the source filed them.

Experiment [1] concerns PRMT1 (protein arginine N-methyltransferase 1). Briefly: PRMT1 binders on small-molecule microarrays, primary screen, biochemical, small-molecule microarray, 635 nm fluorescence (AID 1088).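 Further: binding of Prmt1 protein to compounds spotted on small-molecule microarray slides.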 The following applies: small-molecule microarray binding, higher = more signal.
Experiment [2] can be described thus: yeast growth modulation, basal conditions, primary screen, YJM789 clinical isolate, OD600, 24 h (AID 1089).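 Further: growth of clinical yeast isolate S. cerevisiae YJM 789 seeded 1000 cells per well; test concentration not given here.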 As to conditions: S. cerevisiae YJM789 growth, higher = more signal, called active from +8 up or from −8 down.
Experiment [3] is described as follows: fission yeast growth modulation, primary screen, strain 972, OD600, 24 h, no modulator (AID 1090).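 Further: basal condition with compound alone and no growth modifier present; test concentration not given here.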 As to conditions: S. pombe 972 growth, higher = more signal, called active from +8 up or from −8 down.
The nature of experiment [4]: S. cerevisiae growth modulation with rapamycin, primary screen, strain BY4716, OD600, 96 h (AID 1091). Further: test concentration not given here. The following applies: higher = more signal, called active from +8 up or from −8 down.
Experiment [5] addresses Torsin-1A-interacting protein 2 (Homo sapiens) (UniProt Q8NFQ8). In words: LULL1 binders on small-molecule microarray, primary screen, cell lysate, human LULL1 lysate, 635/667 nm fluorescence (AID 1092).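 Further: probe is lysate of COS7 cells overexpressing human LULL1; score merges per-feature 667 nm fluorescence with signal-to-noise.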 The following applies: hLULL1 lysate binding, 635 nm fluorescence, higher = more signal.
Experiment [6] is described as follows: E. coli growth modulation, two-sided OD650, primary screen, E. coli filamentation project, strain DRC41, 24 h (AID 1093).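 Further: MC1000 strain lacking acrAB efflux and sulA so SOS filamentation is blocked; test concentration not given here.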 The following applies: OD650, 24 h, higher = more signal, called active from +8 up or from −8 down.
A short description of experiment [7]: small-molecule microarray binders of probe aLefty2, primary screen, biochemical, biotinylated probe, 635/667 nm fluorescence (AID 1094).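 Further: score merges spot fluorescence near 667 nm with spot signal-to-noise ratio.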 As to conditions: higher = more signal.
In experiment [8] the test system is Noggin (protein binding on small-molecule microarray). Briefly: Noggin binders on small-molecule microarray, primary screen, biochemical, 635/667 nm fluorescence (AID 1095).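 Further: score merges 667 nm feature fluorescence with signal to noise over triplicate slides.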 As to conditions: 635 nm fluorescence, higher = more signal.
Experiment [9] addresses Neurogenic locus notch homolog protein 3 (Homo sapiens) (UniProt Q9UM47). Briefly: NOTCH3 binders on small-molecule microarray, primary screen, biochemical, 635/667 nm fluorescence (AID 1096). As to conditions: NOTCH3 binding, 635 nm fluorescence, higher = more signal.
Experiment [10] is described as follows: small-molecule microarray binders of probe aEGFR, primary screen, biochemical, biotinylated probe, 635/667 nm fluorescence (AID 1097).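 Further: probe is a biotinylated anti-EGFR antibody binding compounds printed on slides; score combines fluorescence near 667 nm and signal to noise of each spot.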 As to conditions: higher = more signal.
Experiment [11] has as its system Plasmodium falciparum Sir2 (PF13_0152, Sir2A). Briefly: pfSir2 binders on small-molecule microarrays, primary screen, biochemical, small-molecule microarray, 635 nm fluorescence (AID 1098).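 Further: score merges spot fluorescence intensity with its signal-to-noise ratio.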 As to conditions: small-molecule microarray binding, fluorescence 635 nm; higher = more signal.
Experiment [12] can be described thus: small-molecule microarray binders of probe aDKK1, primary screen, biochemical, biotinylated probe, 635/667 nm fluorescence (AID 1099).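 Further: score merges 667nm spot fluorescence with signal to noise across triplicate slides; reference of the scale not given here.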 As to conditions: higher = more signal.
Experiment [13] in a line: small-molecule microarray binders of probe aCHRDL2, primary screen, biochemical, biotinylated probe, 635/667 nm fluorescence (AID 1100). As to conditions: higher = more signal.
A short description of experiment [14]: splicing luciferase reporter signal modulators, primary screen, spliceosome inhibition project, cell-based, HEK293, splice +/- reporter (AID 1101).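 Further: HEK293 cells carrying a splicing-competent luciferase reporter gene; test concentration not given here.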 The following applies: luminescence, 24 h, higher = more signal, called active from +8 up or from −8 down. (In general: Reporter assays use an easily measured gene product as a stand-in for the process of interest.)

Experiment [15] addresses Fibroblast growth factor 10 (Homo sapiens) (UniProt O15520). In words: FGF10 binders on small-molecule microarrays, primary screen, biochemical, small-molecule microarray, 635 nm fluorescence (AID 1102). As to conditions: FGF10 binding, fluorescence 635 nm, higher = more signal.
The subject of experiment [16] is glycogen synthase kinase-3 (GSK3A per assay name; protocol says GSK3B). Briefly: GSK3 binders on small-molecule microarrays, primary screen, biochemical, small-molecule microarray, 635 nm fluorescence, GSK3A (AID 1103). Further: the record names both GSK3A and GSK3B. As to conditions: small-molecule microarray binding, fluorescence 635 nm; higher = more signal.
For experiment [17], the target named is Epidermal growth factor receptor (Homo sapiens) (UniProt P00533). In words: EGFR binders on small-molecule microarrays, primary screen, biochemical, small-molecule microarray, 635 nm fluorescence (AID 1104).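 Further: score merges 667 nm emission intensity with spot signal to noise over triplicate slides.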 The following applies: EGFR binding, higher = more signal.
Experiment [18] addresses Follistatin-related protein 3 (Homo sapiens) (UniProt O95633). In words: FSTL3 binders on small-molecule microarrays, primary screen, biochemical, small-molecule microarray, 635 nm fluorescence (AID 1105).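 Further: score merges emission near 667 nm and signal to noise per printed spot across three slides.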 The following applies: FSTL3 binding, higher = more signal.
The target in experiment [19] is Dickkopf-related protein 1 (Homo sapiens) (UniProt O94907). In words: DKK1 binders on small-molecule microarrays, primary screen, biochemical, small-molecule microarray, 635 nm fluorescence scan (AID 1106).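 Further: score merges emission near 667 nm with signal to noise over three replicate slides.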 As to conditions: DKK1 binding, higher = more signal.
The subject of experiment [20] is Inhibin beta A chain (activin A). In words: INHBA (activin A) binders on microarrays, primary screen, biochemical, small-molecule microarray, 635 nm fluorescence scan (AID 1107).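 Further: mouse activin A protein probed at 4.33 µg/mL on printed slides; score merges bound-protein fluorescence near 667 nm with spot signal-to-noise.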 The following applies: small-molecule microarray binding, higher = more signal.

Fibroblast growth factor 10 (Homo sapiens), sequence (O15520 whole entry, looked up): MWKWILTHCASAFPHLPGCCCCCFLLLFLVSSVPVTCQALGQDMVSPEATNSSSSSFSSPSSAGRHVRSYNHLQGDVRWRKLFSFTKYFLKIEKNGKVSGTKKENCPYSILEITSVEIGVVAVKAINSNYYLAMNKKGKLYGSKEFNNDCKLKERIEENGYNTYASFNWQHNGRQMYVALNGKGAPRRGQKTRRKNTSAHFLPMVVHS
Epidermal growth factor receptor (Homo sapiens), sequence (P00533 whole entry, looked up): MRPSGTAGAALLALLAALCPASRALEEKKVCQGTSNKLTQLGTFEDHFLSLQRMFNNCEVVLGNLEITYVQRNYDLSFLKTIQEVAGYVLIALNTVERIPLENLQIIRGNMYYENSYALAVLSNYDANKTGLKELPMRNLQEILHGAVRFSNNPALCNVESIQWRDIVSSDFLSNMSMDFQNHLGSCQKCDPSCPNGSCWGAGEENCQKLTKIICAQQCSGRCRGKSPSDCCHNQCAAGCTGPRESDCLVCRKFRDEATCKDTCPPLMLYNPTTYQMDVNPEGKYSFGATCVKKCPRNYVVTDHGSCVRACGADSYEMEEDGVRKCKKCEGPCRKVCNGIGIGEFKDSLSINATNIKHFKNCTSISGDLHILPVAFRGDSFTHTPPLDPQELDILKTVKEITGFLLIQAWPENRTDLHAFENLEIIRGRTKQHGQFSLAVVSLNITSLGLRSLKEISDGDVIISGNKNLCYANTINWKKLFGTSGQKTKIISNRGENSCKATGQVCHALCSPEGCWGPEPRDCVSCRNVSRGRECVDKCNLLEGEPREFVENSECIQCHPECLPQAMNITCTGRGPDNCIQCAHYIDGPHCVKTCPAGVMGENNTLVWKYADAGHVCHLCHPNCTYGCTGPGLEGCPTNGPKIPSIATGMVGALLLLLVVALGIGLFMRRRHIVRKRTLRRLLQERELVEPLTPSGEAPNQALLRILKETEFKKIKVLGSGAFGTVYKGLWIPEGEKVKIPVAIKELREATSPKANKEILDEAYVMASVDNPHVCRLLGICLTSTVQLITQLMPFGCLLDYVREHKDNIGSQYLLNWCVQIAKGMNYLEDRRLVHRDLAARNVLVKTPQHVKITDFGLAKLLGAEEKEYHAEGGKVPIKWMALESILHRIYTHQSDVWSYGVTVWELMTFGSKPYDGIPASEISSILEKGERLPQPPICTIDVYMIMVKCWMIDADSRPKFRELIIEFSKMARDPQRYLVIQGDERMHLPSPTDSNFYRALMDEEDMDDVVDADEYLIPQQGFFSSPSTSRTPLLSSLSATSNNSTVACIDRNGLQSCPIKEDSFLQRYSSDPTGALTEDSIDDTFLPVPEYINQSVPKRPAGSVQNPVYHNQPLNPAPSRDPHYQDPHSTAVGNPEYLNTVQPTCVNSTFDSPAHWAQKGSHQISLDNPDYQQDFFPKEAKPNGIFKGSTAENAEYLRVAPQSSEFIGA
Follistatin-related protein 3 (Homo sapiens), sequence (O95633 whole entry, looked up): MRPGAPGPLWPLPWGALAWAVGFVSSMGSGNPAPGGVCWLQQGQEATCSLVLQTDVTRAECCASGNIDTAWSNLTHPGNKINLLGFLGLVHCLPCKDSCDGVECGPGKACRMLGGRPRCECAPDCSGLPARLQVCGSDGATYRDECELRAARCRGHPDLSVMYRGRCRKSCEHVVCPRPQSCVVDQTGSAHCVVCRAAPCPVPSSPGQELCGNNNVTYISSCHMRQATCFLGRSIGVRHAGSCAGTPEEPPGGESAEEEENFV
Torsin-1A-interacting protein 2 (Homo sapiens), sequence (Q8NFQ8 whole entry, looked up): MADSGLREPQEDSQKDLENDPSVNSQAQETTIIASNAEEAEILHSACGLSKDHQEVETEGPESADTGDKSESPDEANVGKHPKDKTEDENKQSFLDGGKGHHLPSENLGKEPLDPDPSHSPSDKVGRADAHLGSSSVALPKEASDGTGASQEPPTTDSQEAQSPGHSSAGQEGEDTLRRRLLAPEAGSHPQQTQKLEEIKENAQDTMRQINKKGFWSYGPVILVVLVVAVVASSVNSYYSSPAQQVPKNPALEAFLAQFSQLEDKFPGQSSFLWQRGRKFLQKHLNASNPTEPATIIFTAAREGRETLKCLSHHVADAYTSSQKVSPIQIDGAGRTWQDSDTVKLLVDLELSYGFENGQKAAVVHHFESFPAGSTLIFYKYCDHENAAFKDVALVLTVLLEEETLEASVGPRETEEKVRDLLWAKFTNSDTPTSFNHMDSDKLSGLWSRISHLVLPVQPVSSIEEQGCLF
Dickkopf-related protein 1 (Homo sapiens), sequence (O94907 whole entry, looked up): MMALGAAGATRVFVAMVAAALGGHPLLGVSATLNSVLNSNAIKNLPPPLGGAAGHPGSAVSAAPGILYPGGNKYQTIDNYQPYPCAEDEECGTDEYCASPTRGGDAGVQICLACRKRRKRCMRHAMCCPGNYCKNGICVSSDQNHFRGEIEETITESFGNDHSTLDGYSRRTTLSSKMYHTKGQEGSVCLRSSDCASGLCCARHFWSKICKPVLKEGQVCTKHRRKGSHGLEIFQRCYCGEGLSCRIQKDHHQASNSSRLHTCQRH
Neurogenic locus notch homolog protein 3 (Homo sapiens), sequence (Q9UM47 whole entry, looked up): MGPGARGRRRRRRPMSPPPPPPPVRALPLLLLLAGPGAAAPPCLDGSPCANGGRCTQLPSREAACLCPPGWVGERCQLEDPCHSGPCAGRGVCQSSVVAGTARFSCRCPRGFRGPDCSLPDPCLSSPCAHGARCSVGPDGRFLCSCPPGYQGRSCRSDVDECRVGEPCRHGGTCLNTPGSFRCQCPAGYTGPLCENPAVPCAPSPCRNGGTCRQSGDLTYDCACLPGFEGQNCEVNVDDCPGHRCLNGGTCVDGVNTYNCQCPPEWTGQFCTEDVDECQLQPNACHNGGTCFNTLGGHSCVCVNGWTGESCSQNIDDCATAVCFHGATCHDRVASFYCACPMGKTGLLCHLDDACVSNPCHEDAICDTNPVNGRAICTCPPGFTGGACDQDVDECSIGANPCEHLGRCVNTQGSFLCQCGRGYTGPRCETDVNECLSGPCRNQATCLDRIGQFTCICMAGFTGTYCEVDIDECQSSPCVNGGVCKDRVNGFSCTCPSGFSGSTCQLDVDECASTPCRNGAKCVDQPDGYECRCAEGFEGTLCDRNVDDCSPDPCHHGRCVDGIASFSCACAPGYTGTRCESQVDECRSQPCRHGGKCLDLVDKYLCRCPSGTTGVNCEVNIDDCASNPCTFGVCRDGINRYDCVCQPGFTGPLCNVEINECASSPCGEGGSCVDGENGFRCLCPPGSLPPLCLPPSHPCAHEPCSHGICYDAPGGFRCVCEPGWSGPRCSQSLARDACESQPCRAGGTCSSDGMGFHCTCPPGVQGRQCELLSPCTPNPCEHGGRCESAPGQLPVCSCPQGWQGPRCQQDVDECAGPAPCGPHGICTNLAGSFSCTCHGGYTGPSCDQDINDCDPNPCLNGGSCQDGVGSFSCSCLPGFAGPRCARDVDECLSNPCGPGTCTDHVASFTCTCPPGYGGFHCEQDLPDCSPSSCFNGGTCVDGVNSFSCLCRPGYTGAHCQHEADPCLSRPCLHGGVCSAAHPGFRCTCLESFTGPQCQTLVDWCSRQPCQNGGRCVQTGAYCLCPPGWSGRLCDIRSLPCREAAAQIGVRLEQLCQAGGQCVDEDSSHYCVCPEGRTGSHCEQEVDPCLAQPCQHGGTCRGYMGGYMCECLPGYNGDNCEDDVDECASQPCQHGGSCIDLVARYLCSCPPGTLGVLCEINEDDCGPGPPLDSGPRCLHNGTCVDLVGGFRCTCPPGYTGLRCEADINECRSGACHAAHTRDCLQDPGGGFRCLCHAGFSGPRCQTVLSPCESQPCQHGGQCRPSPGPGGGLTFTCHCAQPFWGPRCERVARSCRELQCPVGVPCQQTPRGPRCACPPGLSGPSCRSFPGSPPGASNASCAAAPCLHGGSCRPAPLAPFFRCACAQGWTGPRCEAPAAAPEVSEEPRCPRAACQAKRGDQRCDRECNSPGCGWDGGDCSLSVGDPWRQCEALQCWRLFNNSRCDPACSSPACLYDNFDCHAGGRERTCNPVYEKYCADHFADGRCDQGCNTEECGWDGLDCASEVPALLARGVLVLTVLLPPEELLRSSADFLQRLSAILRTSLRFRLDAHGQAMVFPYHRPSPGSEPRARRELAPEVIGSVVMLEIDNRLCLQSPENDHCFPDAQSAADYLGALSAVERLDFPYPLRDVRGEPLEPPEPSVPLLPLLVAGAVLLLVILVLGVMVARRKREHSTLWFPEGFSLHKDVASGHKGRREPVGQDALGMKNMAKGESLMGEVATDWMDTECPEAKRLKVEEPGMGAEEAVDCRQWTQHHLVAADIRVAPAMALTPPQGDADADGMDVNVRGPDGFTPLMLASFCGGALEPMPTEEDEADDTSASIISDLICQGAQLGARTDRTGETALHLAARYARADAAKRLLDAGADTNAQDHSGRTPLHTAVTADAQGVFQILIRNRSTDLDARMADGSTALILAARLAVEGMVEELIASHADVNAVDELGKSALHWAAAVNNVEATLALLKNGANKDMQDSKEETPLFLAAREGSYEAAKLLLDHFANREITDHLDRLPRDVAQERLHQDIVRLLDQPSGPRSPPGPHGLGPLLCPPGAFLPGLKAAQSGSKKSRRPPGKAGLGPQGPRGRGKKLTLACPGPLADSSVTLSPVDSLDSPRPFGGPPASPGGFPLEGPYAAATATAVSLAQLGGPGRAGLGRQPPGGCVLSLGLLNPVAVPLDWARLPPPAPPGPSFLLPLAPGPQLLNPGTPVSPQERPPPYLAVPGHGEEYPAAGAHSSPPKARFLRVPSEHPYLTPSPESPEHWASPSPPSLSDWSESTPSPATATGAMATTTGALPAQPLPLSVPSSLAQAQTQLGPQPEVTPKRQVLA

Regarding `C=C(CCCC)C(=O)CC[C@H](OC(C)=O)c1ccc(CO)o1`, the composite z-score was 1.47 in experiment [1]; 0.616 in experiment [5]; -0.0339 in experiment [7]; 0.53 in experiment [8]; 0.137 in [9]; -0.182 in experiment [10]. The composite z-score in experiment [11] was 0.621; in experiment [12], -0.402; in experiment [13], -0.456; in experiment [15], 0.123; in experiment [16], 0.2; in experiment [17] it was -0.567. In addition, the figures for the composite z-score in experiment [18], in experiment [19] and in experiment [20] were -0.139, -0.0639 and 1.24, respectively. Moreover, the z-score in [2] was 1.04 (inactive); in experiment [3] it was -1.43 (inactive); in experiment [4] it was -0.181 (inactive); in experiment [6], 1.38 (inactive); in experiment [14] it was -1.14 (inactive).

Take `C=CC[C@@]1(C(N)=O)N=C(c2ccc(OCCCO)cc2)O[C@@H]1c1ccccc1N=[N+]=[N-]`: the composite z-score in [1] was 1.14; in [5], 2.44; in [7] it was 0.429; in experiment [8], 0.404; in experiment [9], -0.299; in [10] it was 0.317. Also, the composite z-score was determined as 1.61 in experiment [11]; 1.36 in experiment [12]; 1.14 in [13]; 0.63 in experiment [15]; 0.649 in experiment [16]; 0.0347 in experiment [17]. The composite z-score in [18] worked out at 0.0562; in [19], 1.16; in experiment [20], 1.38. The z-score in experiment [2] is -0.545 (inactive); in [3], 0.0584 (inactive); in experiment [4], -1.15 (inactive); in [6] it was 1.4 (inactive); in experiment [14], -0.0133 (inactive).

On to `Cc1ccc(F)cc1S(=O)(=O)N[C@@H]1CCN(Cc2ccc(C(F)(F)F)cc2)C1`, for which the composite z-score in [1] was 1.14; in [5], 1.08; in experiment [7], -0.227; in experiment [8], 0.412; in [9] it was -0.145; in experiment [10], -0.218. Besides, the composite z-score is -0.245 in experiment [11]; 0.735 in experiment [12]; -0.565 in [13]; -0.425 in [15]; -1.41 in experiment [16]; -0.444 in [17]. Also, the results for the composite z-score in experiment [18], in experiment [19] and in experiment [20] were -0.769, 0.0494 and -0.127, respectively. Moreover, the z-score is -1.27 (inactive) in experiment [2]; -20.3 (active) in [3]; -1.1 (inactive) in experiment [4]; -4.8 (inactive) in experiment [6]; 0.169 (inactive) in experiment [14].

With `C=C(/C(=C/C[C@@H](OC(C)=O)c1ccc(CO)o1)c1cnc2ccccc2c1)C(C)C`, the composite z-score is 1.55 in [1]; 1.86 in experiment [5]; -0.11 in [7]; 1.08 in experiment [8]; 1.07 in experiment [9]; 0.0367 in experiment [10]. Also, the composite z-score was 1.18 in [11]; -0.198 in [12]; -0.541 in experiment [13]; 1.66 in experiment [15]; 1.32 in experiment [16]; 0.792 in [17]. In addition, the composite z-score in [18] came out at 1.45; in [19] it was 1.24; in [20] it was 1.39. The z-score in experiment [2] is 1.2 (inactive); in experiment [3], -0.767 (inactive); in [4] it was 0.375 (inactive); in experiment [6], 1.27 (inactive); in [14], -0.541 (inactive).

Turning to `COc1c(C)cc(-c2cc3c(c(-c4ccccc4)n2)[Si](C(C)C)(C(C)C)O[C@H]3c2ccccc2)cc1C`, the composite z-score in experiment [1] was 0.431; in experiment [5], 0.0055; in experiment [7], -0.166; in experiment [8], 0.37; in [9], 0.418; in experiment [10] it was -0.0359. For the same compound, the composite z-score in experiment [11] is -0.14; in experiment [12] it was -0.16; in [13], -0.327; in [15], 0.397; in experiment [16] it was 0.02; in experiment [17], 0.0111. Also, the composite z-score was 0.168 in [18], 0.211 in experiment [19] and 0.0244 in experiment [20]. The z-score in [2] is -0.336 (inactive); in experiment [3], -0.253 (inactive); in [4] it was 0.0998 (inactive); in experiment [6], -1.1 (inactive); in experiment [14], 0.139 (inactive).
